From PubChem BioAssay AID488969 (Vanderbilt High Throughput Screening Facility, 2010) come the findings set out here.

In all, about 110,000 compounds were measured (“z-score”: median about -0.1, highest 2% from about 2 on). This is one part of a sample in which the highest values are shown more often than they occur. Activity calls are given as the source filed them.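 How the source made its calls: active means z-score in the third read window above 3 or below -3; inactive means the rest.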

In the assay the target is Metabotropic glutamate receptor 8 (Rattus norvegicus) (UniProt P70579). In words: rat mGluR8 modulators via GIRK flux, primary screen, cell-based, thallium flux, HTS (AID 488969). Particulars: HEK293 rat mGluR8, GIRK (G protein-gated inwardly rectifying potassium channel) thallium flux, FluoZin2; at 10 µM; stronger effect = higher value; submaximal glutamate (EC20) added with thallium.
Sequence of Metabotropic glutamate receptor 8 (Rattus norvegicus) (P70579 whole entry, looked up): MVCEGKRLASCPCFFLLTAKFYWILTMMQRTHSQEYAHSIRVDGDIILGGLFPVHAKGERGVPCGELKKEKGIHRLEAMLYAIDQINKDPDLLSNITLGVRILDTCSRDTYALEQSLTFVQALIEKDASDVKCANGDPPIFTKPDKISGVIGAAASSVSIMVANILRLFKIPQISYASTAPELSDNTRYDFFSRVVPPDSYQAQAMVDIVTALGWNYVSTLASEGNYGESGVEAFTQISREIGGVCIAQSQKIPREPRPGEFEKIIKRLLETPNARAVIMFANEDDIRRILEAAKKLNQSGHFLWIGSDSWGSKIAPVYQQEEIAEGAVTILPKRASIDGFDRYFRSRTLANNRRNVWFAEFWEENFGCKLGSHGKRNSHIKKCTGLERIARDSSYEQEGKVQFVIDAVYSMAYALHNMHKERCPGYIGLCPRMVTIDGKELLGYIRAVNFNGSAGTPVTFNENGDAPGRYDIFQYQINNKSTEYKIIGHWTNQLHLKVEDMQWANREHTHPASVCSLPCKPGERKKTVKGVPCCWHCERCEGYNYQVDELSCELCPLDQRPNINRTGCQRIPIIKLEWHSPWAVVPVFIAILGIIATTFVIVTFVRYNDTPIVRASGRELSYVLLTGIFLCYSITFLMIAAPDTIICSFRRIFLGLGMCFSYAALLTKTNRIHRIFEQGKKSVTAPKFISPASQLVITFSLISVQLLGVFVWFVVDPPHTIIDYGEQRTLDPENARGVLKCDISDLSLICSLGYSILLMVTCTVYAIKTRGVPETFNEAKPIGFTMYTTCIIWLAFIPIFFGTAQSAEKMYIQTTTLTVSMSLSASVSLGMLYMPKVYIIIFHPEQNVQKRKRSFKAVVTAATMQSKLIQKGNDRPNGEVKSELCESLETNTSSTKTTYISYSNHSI
On to `CC(C)n1c(=S)[nH]c2ccccc21`, for which the z-score is -0.0644.
With `CCOc1cc(C(=O)OCC(=O)c2c(C)[nH]c3ccccc23)ccc1OCC(=O)N1CCOCC1` the figure was -0.335; with `Cc1ccccc1NC(=O)c1nc[nH]c1C(=O)NCc1ccccc1`, 2.57.
With `O=C(NN1c2ccccc2CCc2ccccc21)c1ccccc1Br` the figure was -0.0618.
Then `CCn1c(SCC(=O)Nc2ccc(C(=O)OC)cc2)nc2cccnc21`, with -0.121; and `COc1cccc(Nc2ccc(C(=O)O)cc2[N+](=O)[O-])c1`, with 0.594.
`CCOC(=O)CC(=O)CSc1nc2c(cc1C#N)CCC2` showed a z-score of 2.18.
Then `CCSc1nnc(NC(=O)C(C)Sc2nc3ccccc3[nH]2)s1` (centres undefined), with 1.73; and `Cc1ccc(S(=O)(=O)Nc2ccccc2-c2ccccc2NS(=O)(=O)c2ccc(C)cc2)cc1`, with -0.159.
The compound `CCc1cc2c(=O)c(Oc3ccccc3)c(C)oc2cc1O` came in with a z-score of 0.432.
Then `CC1CC(=S)Nc2ccccc2S1` (centres undefined), with 1.11; and `Cc1ccc2nsnc2c1S(=O)(=O)NC1CC1`, with 0.516.
With `Cc1ccc(NC(=O)C2CCCN2S(=O)(=O)c2cccc3cccnc23)cc1F` (centres undefined) the figure was 2.9; with `CC(=O)N1CCN=C1SCc1ccccc1`, -0.898; with `CCn1c(SCC(=O)c2cc(C)n(C)c2C)nnc1-c1ccccc1`, 0.0656.
Turning to `Cc1ccc(OCC(=O)NC(=S)Nc2ccc(Br)c(C)n2)cc1`, the z-score was 1.02.
On to `OC(COc1ccccc1)Cn1c2ccccc2c2ccccc21` (centres undefined), for which the z-score was -0.0732.
For the compound `Cc1cccc(NC(=S)NNC(=O)c2csc3c2CCCC3)c1`, the z-score is 14 (active).
Take `Cc1ccn2c(NC3CCCCC3)c(C)nc2c1`: the z-score was found to be -0.312.
Then `O=C(NCc1ccco1)c1sc(=S)n2c1[nH]c(=O)c1ccccc12`, with 2.75.
Then `CC(C)CNC(=S)NNC(=O)c1csc2c1CCCC2`, with -0.116; and `CC(C)COP(=O)(OCC(C)C)C(Nc1ccccc1)c1ccc2c(c1)OCO2` (centres undefined), with -0.389; and `O=C(CCC1COc2ccccc2O1)Nc1ccc(Cl)cn1` (centres undefined), with -0.27.
With `O=S(Cc1ccc(Br)cc1)Cc1nnc(SCc2c(Cl)cccc2Cl)n1-c1ccccc1` (centres undefined) the figure was 0.0461; with `CCCOc1ccc(N2C(=O)CC(N3CCN(c4nc5ccccc5s4)CC3)C2=O)cc1` (centres undefined), 0.835.
Take `COc1ccc(/C=C2\SC(=O)NC2=S)cc1OC`: the z-score was found to be 2.05.
With `COc1cccc(N=C2SC(C(=O)Nc3ccccc3F)CC(=O)N2C)c1` (centres undefined) the figure was -0.119; with `Brc1ccc(-c2nnc3c4ccccc4nc(N4CCOCC4)n23)cc1`, 4.42 (active); with `Cc1cccc(NC(=O)c2cc(Cl)nc3ccccc23)c1`, -0.228.
With `COC(=O)C1(O)CC(C(C)C)=NN1C(=O)c1ccc(Cl)cc1` (centres undefined) the figure was 0.417; with `CCN(CC)S(=O)(=O)c1ccc(NC(=O)Cn2cnc3ccccc3c2=O)cc1`, -0.403.
Then `CC1CCCCN1CCCn1c(=S)[nH]c2ccccc2c1=O` (centres undefined), with 3.46 (active); and `CC(=O)N1c2c(cc(Br)cc2S(=O)(=O)NCC2COc3ccccc3O2)CC1C` (centres undefined), with 0.248; and `COc1ccc(Cl)cc1C(=O)CSc1nnnn1C1CCCCC1`, with -0.333.
As for `O=C(NCc1cccs1)c1ccccc1C(=O)NCc1cccs1`, the z-score turned out to be -0.214.
With `CCn1c(SCC(=O)Nc2ccc(N3CCOCC3)c(Cl)c2)nnc1-c1ccc(N)cc1` the figure was 2.78.
With `COc1ccc([N+](=O)[O-])cc1NC(=O)C1CCCO1` (centres undefined) the figure was -0.326; with `O=C(Nc1ccccc1)/C(=C\c1ccc2c(c1)OCO2)NC(=O)c1ccco1`, -0.0407.
On to `COn1c(=S)[nH]c2ccccc2c1=O`, for which the z-score is 1.06.
With `CCOc1ccc(NC(=O)CSc2nccn2C)cc1` the figure was -0.0963; with `Cc1cccc(Sc2ccc([N+](=O)[O-])cc2[N+](=O)[O-])n1`, -0.278.
For `Cc1ccc(C)c(OCC(O)CN2C(C)CCCC2C)c1` (centres undefined), the z-score was 3.05 (active).
Then `Cc1nc(-c2ccccc2)sc1C(=O)CSc1ccc(Br)cc1`, with -0.108; and `CCC(c1nnc(SCC(=O)Nc2nnc(-c3ccccc3)o2)o1)N(C)C` (centres undefined), with -0.0751; and `c1ccc(-n2nnnc2NC2CCCCC2)cc1`, with -0.018.
With `CCC(=O)NC(=S)Nc1cccc(Cl)c1N1CCCCC1` the figure was 0.315.
Compound `O=c1c(-c2nnc(SCc3ccc(Cl)cc3)o2)cccn1Cc1ccccc1` returned a z-score of 0.618.
With `C/C(=N\NC(=O)Nc1ccccc1)c1ccccc1` the figure was -0.157.
Then `Cc1ccc(OCC(=O)Nc2oc(-c3ccccc3)c(-c3ccccc3)c2C#N)cc1`, with -0.212.
With `COCCn1c(C)cc(C(=O)CN2C(=O)NC3(CCCCCCC3)C2=O)c1C` the figure was 0.319; with `Clc1ccccc1-c1ccc(/C=N/n2cnnc2)o1`, 0.334; with `COc1ccc2oc(C(=O)C3CC3)c(N)c2c1`, 1.19.
In turn, `C#CCOC(=O)C(NC(=O)c1ccccc1)=C1CCCCC1` returned a z-score of -0.603.
Then `Cc1noc(C)c1S(=O)(=O)N1CCC(C(=O)N2CCN(C(=O)c3ccco3)CC2)CC1`, with -0.53; and `CC1=CC(=O)OC1Cc1ccncc1` (centres undefined), with 14.2 (active).
In turn, `Cc1cccnc1NC(=S)NC(=O)/C=C/c1ccco1` had a z-score of 0.37.
With `Cc1ccc(NC(=O)CN2C(=O)N/C(=C/c3ccc(C)s3)C2=O)cc1` the figure was 0.22; with `Cc1ccccc1OCCCC(=O)Nc1nccs1`, 2.49.
Then `CCOCCCNC(=O)/C(C#N)=C/c1ccc(-c2ccc(S(=O)(=O)N3CCOCC3)cc2)o1`, with 2.32.
